The target of assay [1] is human Vasopressin 1A Receptor (V1A), AVPR1A (gene 552) (UniProt P37288). The experiment in a line: NVS_GPCR_hV1A: NovaScreen (NVS) G Protein-Coupled Receptor Assay for human Vasopressin 1A Receptor (V1A) (AID 2283284). Summed up:
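Cell-free radioligand displacement on human platelet preparations, 1.5 h incubation, filter-based scintillation counting. Chemicals first tested in duplicate at 25 uM; actives then run in concentration-response up to 50 uM, loss of signal fitted against DMSO.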

The target of assay [2] is human Opioid Receptor Mu (Opiate Mu), OPRM1 (gene 4988) (UniProt P35372). The experiment in a line: NVS_GPCR_hOpiate_mu: NovaScreen (NVS) G Protein-Coupled Receptor Assay for human Opioid Receptor Mu (Opiate Mu) (AID 2283290).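 Note: hits lower bound tracer signal versus DMSO meaning displacement of the ligand.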 The gist of the method: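 CHO-derived receptor protein, cell-free; radioligand displacement, filtration + scintillation counting, read at 2.5 h. DMSO = negative control/baseline. Primary: 25 uM single conc, duplicate; secondary: concentration series.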

The target of assay [3] is mouse Cholecystokinin, CCK1 Receptor (CCKA), Cckar (gene 12425) (UniProt O08786). In words: NVS_GPCR_mCCKAPeripheral: NovaScreen (NVS) G Protein-Coupled Receptor Assay for mouse Cholecystokinin, CCK1 Receptor (CCKA) (AID 2283285). Summed up: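 Radioligand competitive displacement on mouse pancreatic membranes, 2 h incubation; filter-based scintillation counting, loss of signal versus DMSO. Single-concentration screen at 25 uM in duplicate, actives retested in concentration-response up to 50 uM.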

Assay [4] relates to rabbit Platelet Activating Factor Receptor (PAF), gene 100354046. In words: NVS_GPCR_rabPAF: NovaScreen (NVS) G Protein-Coupled Receptor Assay for rabbit Platelet Activating Factor Receptor (PAF) (AID 2283287). Summed up: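 Rabbit platelet membrane preparation; radioligand displacement read by filter-based scintillation counting 1 h after dosing, loss of signal versus DMSO. Primary screen in duplicate at 25 uM, actives followed up in concentration series.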

Assay [5] addresses rat Adrenergic, Alpha 1, Non-selective Receptor (Adra1), Adra1a (gene 29412) (UniProt P43140). In words: NVS_GPCR_rAdra1_NonSelective: NovaScreen (NVS) G Protein-Coupled Receptor Assay for rat Adrenergic, Alpha 1, Non-selective Receptor (Adra1) (AID 2283289). Summed up: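 Rat forebrain membranes; radioligand displacement read by filter-based scintillation counting 1 h after dosing. Primary screen in duplicate at 25 uM; hits (e.g. ≥30% inhibition) rerun as concentration–response to 50 uM max. Fitted versus DMSO.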

Assay [6] addresses guinea pig Serotonin, 5-Hydroxytryptamine Receptor 4 (5HT4), HTR4 (gene 100135548) (UniProt O70528). In words: NVS_GPCR_g5HT4: NovaScreen (NVS) G Protein-Coupled Receptor Assay for guinea pig Serotonin, 5-Hydroxytryptamine Receptor 4 (5HT4) (AID 2283294). Summed up: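 Guinea pig striatal membranes; radioligand competitive displacement, filtration and scintillation counting after 1 h. Primary screen in duplicate at 25 uM; actives then tested in concentration series; loss of binding signal fitted relative to DMSO.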

Assay [7] relates to rat Adrenergic, Alpha 1B Receptor (Adra1B), gene 24173. The experiment in a line: NVS_GPCR_rAdra1B: NovaScreen (NVS) G Protein-Coupled Receptor Assay for rat Adrenergic, Alpha 1B Receptor (Adra1B) (AID 2283297). The gist of the method: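 Rat liver membranes, radioligand displacement with filter-based scintillation detection, 1 h incubation. Primary screen in duplicate at 25 uM; actives retested in concentration series; activity relative to DMSO.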

Assay [8] has as its target rat Adrenergic Receptor, Alpha 2 (Adra2), Non-selective Binding, Adra2a (gene 25083) (UniProt P22909). In words: NVS_GPCR_rAdra2_NonSelective: NovaScreen (NVS) G Protein-Coupled Receptor Assay for rat Adrenergic Receptor, Alpha 2 (Adra2), Non-selective Binding (AID 2283299). Summed up: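 Rat cortical membranes, radioligand competitive displacement read by filter-based scintillation counting 1.25 hours after dosing. Primary screen in duplicate at 25 uM; actives followed up in concentration series.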

Assay [9] has as its target rat Histamine Receptor (H3), Hrh3 (gene 85268) (UniProt Q9QYN8). In words: NVS_GPCR_rH3: NovaScreen (NVS) G Protein-Coupled Receptor Assay for rat Histamine Receptor (H3) (AID 2283303). Summed up:
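Rat forebrain membranes incubated 1 h with compound; radioligand displacement measured by filter-based scintillation counting. Single-concentration duplicates at 25 µM, then concentration-response up to 50 µM, relative to DMSO.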

For assay [10], the target named is Adra2b (gene 24174) (UniProt P19328). The experiment in a line: NVS_GPCR_rmAdra2B: NovaScreen (NVS) G Protein-Coupled Receptor Assay for hybird cells Adrenergic, Alpha 2B Receptor (Adra2B) (AID 2283306). Summed up: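 Radioligand filter-binding assay on membrane proteins from neuroglioma/blastoma hybrid cells (rodent), 1 h after dosing; scintillation counting, loss of signal vs DMSO. Primary screen in duplicate at 25 uM, actives then run in concentration series.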

Assay [11] has as its target human Thromboxane A2 Receptor (TXA2), TBXA2R (gene 6915) (UniProt P21731). In words: NVS_GPCR_hTXA2: NovaScreen (NVS) G Protein-Coupled Receptor Assay for human Thromboxane A2 Receptor (TXA2) (AID 2283282).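 Note: actives reduce bound radioligand signal relative to DMSO baseline.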 Summed up: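 Filter scintillation counting of bound radioligand, human platelet protein, 1 h exposure. Single-concentration duplicates (25 uM) first, concentration-response follow-up for actives. Binding loss scored against DMSO baseline.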

The target in assay [12] is rat Serotonin, 5-Hydroxytryptamine Receptor 1 (5HT1), Non-Selective Binding, Htr1a (gene 24473) (UniProt P19327). The experiment in a line: NVS_GPCR_r5HT1_NonSelective: NovaScreen (NVS) G Protein-Coupled Receptor Assay for rat Serotonin, 5-Hydroxytryptamine Receptor 1 (5HT1), Non-Selective Binding (AID 2283286). The gist of the method:
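Rat cortical membranes, radioligand displacement, 1 h incubation, read by filter scintillation. Primary screen in duplicate at 25 uM. Hits (e.g. ≥30% inhibition) went to concentration-response up to 50 uM, fitted as loss of binding versus DMSO.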

Assay [13] concerns the target rat Adrenergic Receptor, Beta (Adrb), Non-selective Binding, Adrb1 (gene 24925) (UniProt P18090). In words: NVS_GPCR_rAdrb_NonSelective: NovaScreen (NVS) G Protein-Coupled Receptor Assay for rat Adrenergic Receptor, Beta (Adrb), Non-selective Binding (AID 2283298). The gist of the method: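 Non-selective beta-adrenergic radioligand binding in rat cortical membranes, 1 h incubation, filter-based scintillation read-out. Primary screen 25 uM in duplicate; hits retested in concentration-response up to 50 uM, DMSO baseline.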

For assay [14], the target named is human Orphanin, Opioid Related Nociceptin Receptor 1 (ORL1), OPRL1 (gene 4987) (UniProt P41146). The experiment in a line: NVS_GPCR_hORL1: NovaScreen (NVS) G Protein-Coupled Receptor Assay for human Orphanin, Opioid Related Nociceptin Receptor 1 (ORL1) (AID 2283283). Summed up:
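Filter-based radioligand displacement with receptor extracted from HEK293 cells, read 1 hour after dosing by scintillation counting. Duplicate single-point screen at 25 uM; qualifying chemicals then run in concentration-response to 50 uM, analysed relative to DMSO.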

In assay [15] the test system is 5-hydroxytryptamine receptor 2C (pig). The experiment in a line: NVS_GPCR_p5HT2C: NovaScreen (NVS) G Protein-Coupled Receptor Assay for pig Serotonin, 5-Hydroxytryptamine Receptor 2C (5HT2C) (AID 2283288). The gist of the method:
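Pig choroid plexus membranes; radioligand competitive binding, filter-based scintillation counting, read 1 h after dosing. Primary screen in duplicate at 25 uM; actives then run as concentration series; loss of signal versus DMSO baseline.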

Assay [16] deals with rat Serotonin, 5-Hydroxytryptamine Receptor (5HT), Non-Selective Binding, Htr1a (gene 24473) (UniProt P19327). The experiment in a line: NVS_GPCR_r5HT_NonSelective: NovaScreen (NVS) G Protein-Coupled Receptor Assay for rat Serotonin, 5-Hydroxytryptamine Receptor (5HT), Non-Selective Binding (AID 2283295). The gist of the method:
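Radioligand displacement on rat cortical membranes, 1 h incubation, filter-based scintillation counting. Primary duplicates at 25 uM, actives retested in concentration series; loss of signal fitted against DMSO as baseline.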

The target in assay [17] is rat Adrenergic, Alpha 1A Receptor (Adra1A), Adra1a (gene 29412) (UniProt P43140). In words: NVS_GPCR_rAdra1A: NovaScreen (NVS) G Protein-Coupled Receptor Assay for rat Adrenergic, Alpha 1A Receptor (Adra1A) (AID 2283296). Summed up: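 Rat cortical membranes pretreated with chlorethyl clonidine; competitive radioligand displacement, 1 h. Filter-based scintillation counting. Primary screen in duplicate at 25 uM, actives followed in concentration series.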

The target in assay [18] is rat Neurokinin-1 Receptor (NK1), Tacr1 (gene 24807) (UniProt P14600). The experiment in a line: NVS_GPCR_rNK1: NovaScreen (NVS) G Protein-Coupled Receptor Assay for rat Neurokinin-1 Receptor (NK1) (AID 2283309). The gist of the method: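 Rat submaxillary gland membranes; radioligand displacement read by filter-based scintillation counting after 1 h. Primary screen in duplicate at 25 uM; actives retested in concentration series; loss of binding fitted versus DMSO.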

Assay [19] deals with rat Opioid Receptor, Non-selective Sodium (Na+) Binding, Oprm1 (gene 25601) (UniProt P33535). In words: NVS_GPCR_rOpiate_NonSelectiveNa: NovaScreen (NVS) G Protein-Coupled Receptor Assay for rat Opioid Receptor, Non-selective Sodium (Na+) Binding (AID 2283311). Summed up: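 Rat forebrain membranes, radioligand displacement with filter scintillation counting, 1.5 h incubation. Screened in duplicate at 25 µM; hits then run in concentration-response up to 50 µM; loss of binding fitted versus DMSO.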

A word on the AC50: it is the concentration giving half of the maximal activity seen.

“And” between values parts separate entries of the source, which are not always exact repeats. Equal values may be shown once. Results filed as inconclusive are left out. The source holds several records for some structures; these can differ, active in one and inactive in another. The source made the active and inactive calls. Rule for the calls: active = hit-call score of the fitted dose curve at least 0.9, where 1 is the maximum; inconclusive = response in the unintended direction; inactive = score below 0.9.

human Vasopressin 1A Receptor (V1A), AVPR1A (gene 552), sequence (P37288 whole entry, looked up): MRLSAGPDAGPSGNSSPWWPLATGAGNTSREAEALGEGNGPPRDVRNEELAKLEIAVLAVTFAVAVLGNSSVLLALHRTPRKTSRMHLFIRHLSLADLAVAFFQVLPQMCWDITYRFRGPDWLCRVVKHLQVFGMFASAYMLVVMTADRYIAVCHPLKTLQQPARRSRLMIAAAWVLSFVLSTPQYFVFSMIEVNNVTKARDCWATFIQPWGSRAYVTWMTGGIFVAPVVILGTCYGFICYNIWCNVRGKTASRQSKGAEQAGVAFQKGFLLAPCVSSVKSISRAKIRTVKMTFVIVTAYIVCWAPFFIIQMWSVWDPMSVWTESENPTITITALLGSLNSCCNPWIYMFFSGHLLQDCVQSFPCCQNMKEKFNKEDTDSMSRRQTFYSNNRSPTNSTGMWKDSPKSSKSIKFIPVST
human Opioid Receptor Mu (Opiate Mu), OPRM1 (gene 4988), sequence (P35372 whole entry, looked up): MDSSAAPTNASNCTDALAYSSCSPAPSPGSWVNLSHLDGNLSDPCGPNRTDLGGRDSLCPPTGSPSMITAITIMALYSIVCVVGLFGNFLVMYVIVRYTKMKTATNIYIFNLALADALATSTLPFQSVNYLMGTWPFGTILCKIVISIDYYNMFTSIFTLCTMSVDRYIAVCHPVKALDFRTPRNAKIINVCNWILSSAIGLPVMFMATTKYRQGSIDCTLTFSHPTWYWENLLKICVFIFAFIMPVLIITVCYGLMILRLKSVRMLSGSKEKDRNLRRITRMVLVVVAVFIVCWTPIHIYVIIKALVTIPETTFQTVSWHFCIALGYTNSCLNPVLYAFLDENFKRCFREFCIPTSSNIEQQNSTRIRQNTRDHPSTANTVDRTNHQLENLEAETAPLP
guinea pig Serotonin, 5-Hydroxytryptamine Receptor 4 (5HT4), HTR4 (gene 100135548), sequence (O70528 whole entry, looked up): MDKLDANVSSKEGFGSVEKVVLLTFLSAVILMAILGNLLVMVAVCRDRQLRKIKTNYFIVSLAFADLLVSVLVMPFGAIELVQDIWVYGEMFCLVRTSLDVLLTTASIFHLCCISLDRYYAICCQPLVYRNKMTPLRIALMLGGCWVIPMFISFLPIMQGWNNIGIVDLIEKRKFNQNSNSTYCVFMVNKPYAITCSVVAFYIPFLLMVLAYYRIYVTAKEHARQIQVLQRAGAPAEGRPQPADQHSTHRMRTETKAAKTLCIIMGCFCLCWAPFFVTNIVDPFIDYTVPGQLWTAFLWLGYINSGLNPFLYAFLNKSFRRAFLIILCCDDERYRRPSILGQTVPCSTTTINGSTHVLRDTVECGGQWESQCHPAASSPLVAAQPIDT
rat Adrenergic Receptor, Alpha 2 (Adra2), Non-selective Binding, Adra2a (gene 25083), sequence (P22909 whole entry, looked up): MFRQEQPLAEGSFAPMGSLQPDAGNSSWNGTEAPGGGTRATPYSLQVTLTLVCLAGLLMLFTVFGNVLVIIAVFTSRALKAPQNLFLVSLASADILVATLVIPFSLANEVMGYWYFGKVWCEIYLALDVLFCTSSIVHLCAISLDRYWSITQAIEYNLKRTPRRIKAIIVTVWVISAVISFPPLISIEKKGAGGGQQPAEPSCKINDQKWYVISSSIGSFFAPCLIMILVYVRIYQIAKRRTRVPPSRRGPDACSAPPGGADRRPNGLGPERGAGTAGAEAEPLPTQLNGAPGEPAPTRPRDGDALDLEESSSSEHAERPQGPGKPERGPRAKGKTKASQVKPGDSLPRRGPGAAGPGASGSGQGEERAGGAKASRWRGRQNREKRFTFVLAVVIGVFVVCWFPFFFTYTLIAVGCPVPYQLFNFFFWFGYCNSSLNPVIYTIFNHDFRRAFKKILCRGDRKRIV
human Thromboxane A2 Receptor (TXA2), TBXA2R (gene 6915), sequence (P21731 whole entry, looked up): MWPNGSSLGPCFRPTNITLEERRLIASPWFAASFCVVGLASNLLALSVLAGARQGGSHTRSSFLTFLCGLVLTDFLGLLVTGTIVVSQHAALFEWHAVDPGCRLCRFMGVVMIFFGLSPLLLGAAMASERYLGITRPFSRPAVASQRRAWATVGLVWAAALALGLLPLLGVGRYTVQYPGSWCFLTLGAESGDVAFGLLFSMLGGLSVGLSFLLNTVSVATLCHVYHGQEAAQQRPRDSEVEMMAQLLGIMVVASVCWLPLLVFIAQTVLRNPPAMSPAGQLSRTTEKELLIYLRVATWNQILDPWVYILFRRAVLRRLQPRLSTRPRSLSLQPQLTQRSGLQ
Adra2b (gene 24174), sequence (P19328 whole entry, looked up): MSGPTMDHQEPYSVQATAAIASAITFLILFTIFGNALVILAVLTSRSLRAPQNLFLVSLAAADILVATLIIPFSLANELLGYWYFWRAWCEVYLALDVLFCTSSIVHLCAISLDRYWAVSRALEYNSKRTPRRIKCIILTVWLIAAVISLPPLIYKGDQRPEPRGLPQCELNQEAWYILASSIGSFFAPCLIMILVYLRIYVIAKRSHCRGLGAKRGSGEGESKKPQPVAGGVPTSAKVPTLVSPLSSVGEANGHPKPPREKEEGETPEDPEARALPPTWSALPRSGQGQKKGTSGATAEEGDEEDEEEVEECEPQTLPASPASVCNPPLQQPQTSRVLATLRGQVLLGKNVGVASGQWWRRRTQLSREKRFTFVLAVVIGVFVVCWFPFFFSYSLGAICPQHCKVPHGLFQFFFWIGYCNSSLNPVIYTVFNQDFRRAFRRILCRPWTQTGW
mouse Cholecystokinin, CCK1 Receptor (CCKA), Cckar (gene 12425), sequence (O08786 whole entry, looked up): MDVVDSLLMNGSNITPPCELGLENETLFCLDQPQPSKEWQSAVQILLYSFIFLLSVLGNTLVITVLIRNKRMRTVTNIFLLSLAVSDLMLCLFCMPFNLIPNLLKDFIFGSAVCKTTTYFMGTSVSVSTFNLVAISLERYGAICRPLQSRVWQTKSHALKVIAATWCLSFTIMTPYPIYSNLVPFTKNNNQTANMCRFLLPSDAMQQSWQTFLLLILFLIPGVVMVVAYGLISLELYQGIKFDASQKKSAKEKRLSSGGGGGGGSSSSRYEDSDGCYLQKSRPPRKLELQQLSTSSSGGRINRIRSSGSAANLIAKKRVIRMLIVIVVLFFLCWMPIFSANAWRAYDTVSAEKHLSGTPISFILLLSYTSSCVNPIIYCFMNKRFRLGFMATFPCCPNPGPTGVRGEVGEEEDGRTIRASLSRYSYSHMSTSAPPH
rat Histamine Receptor (H3), Hrh3 (gene 85268), sequence (Q9QYN8 whole entry, looked up): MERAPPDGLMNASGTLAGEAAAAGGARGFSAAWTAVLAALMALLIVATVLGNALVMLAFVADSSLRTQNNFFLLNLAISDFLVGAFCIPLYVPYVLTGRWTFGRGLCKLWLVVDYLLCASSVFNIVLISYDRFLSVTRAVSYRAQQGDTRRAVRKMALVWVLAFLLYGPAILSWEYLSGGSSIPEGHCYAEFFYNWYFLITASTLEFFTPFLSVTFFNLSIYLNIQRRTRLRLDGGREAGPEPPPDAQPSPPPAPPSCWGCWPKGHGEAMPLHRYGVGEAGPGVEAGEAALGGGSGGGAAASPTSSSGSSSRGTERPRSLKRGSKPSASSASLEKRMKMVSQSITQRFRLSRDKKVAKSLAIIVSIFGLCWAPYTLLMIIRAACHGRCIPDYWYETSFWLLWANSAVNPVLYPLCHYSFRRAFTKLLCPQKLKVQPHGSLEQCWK
rat Serotonin, 5-Hydroxytryptamine Receptor 1 (5HT1), Non-Selective Binding, Htr1a (gene 24473), sequence (P19327 whole entry, looked up): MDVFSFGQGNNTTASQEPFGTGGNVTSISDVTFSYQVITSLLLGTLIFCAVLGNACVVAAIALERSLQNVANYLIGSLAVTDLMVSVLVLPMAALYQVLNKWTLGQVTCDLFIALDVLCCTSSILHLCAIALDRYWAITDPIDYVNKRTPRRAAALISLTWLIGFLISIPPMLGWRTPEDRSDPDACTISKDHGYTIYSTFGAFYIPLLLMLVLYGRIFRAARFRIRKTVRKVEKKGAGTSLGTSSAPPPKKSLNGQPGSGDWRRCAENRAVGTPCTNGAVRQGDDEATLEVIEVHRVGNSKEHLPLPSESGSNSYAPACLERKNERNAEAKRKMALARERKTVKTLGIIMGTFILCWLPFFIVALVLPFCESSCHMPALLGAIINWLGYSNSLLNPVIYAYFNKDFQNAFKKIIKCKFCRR
rat Adrenergic, Alpha 1A Receptor (Adra1A), Adra1a (gene 29412), sequence (P43140 whole entry, looked up): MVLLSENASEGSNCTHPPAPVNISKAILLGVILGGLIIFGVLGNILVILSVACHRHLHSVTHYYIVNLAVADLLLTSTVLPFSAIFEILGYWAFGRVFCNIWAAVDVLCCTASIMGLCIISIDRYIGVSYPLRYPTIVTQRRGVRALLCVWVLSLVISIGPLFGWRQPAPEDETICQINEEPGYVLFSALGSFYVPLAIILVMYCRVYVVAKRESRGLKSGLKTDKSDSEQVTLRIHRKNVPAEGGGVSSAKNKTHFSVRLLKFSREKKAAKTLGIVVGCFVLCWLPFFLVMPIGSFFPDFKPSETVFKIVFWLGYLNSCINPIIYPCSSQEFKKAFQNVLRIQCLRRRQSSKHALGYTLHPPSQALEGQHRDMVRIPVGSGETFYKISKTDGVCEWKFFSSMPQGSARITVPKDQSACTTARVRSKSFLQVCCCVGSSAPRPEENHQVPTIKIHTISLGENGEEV
rat Adrenergic, Alpha 1, Non-selective Receptor (Adra1), Adra1a (gene 29412), sequence (P43140 whole entry, looked up): as above

As for `CCCCC(CC)C(=O)O` (centres undefined), in assay [1], the outcome was inactive.

As for `C=CC(=C)CC/C=C(\C)CCC=C(C)C`, in assay [2], the compound was classed as inactive.

Turning to `CCCCc1oc2ccccc2c1C(=O)c1cc(I)c(OCCN(CC)CC)c(I)c1`, the compound was classed as inactive in assay [1]. In addition, the AC50 in assay [3] was 21.6 µM (active); in [4], 22.5 µM (active); in [5], 24.5 µM (active); in [6], 15.7 µM (active); in assay [7], 9.13 µM (active); in assay [8] it was 10.8 µM (active). In addition, the values for the concentration at half-maximal activity (AC50) in assay [9] and in assay [10] were 6.48 µM (active) and 11.4 µM (active), respectively.

Consider `CCC(=O)O`, for which, in [11], the compound was classed as inactive.

Regarding `O=C(CCCN1CCC(O)(c2ccc(Cl)cc2)CC1)c1ccc(F)cc1`, the AC50 was 37.3 µM (active) in assay [3], 1.75 µM (active) in [6] and 18.2 µM (active) in [13]. Moreover, the compound was classed as inactive in [12].

Consider `CC(O)COc1ccccc1` (centres undefined), for which, in [11], the result was inactive.

With `CS(=O)(=O)c1ccc([C@@H](CC2CCCC2)C(=O)Nc2cnccn2)cc1Cl`, the result in assay [1] was inactive.

On to `COC1=CC(=O)C[C@@H](C)[C@]12Oc1c(Cl)c(OC)cc(OC)c1C2=O`, for which the AC50 in [8] was 3.69 µM (active).

As to `C[C@]12CC[C@@H]3c4ccc(O)cc4CC[C@H]3[C@@H]1C[C@@H](O)[C@@H]2O`, the call in assay [11] was inactive.

With `OCC(CO)(CBr)CBr`, the compound was classed as inactive in assay [11].

With `N=C(N)c1ccc(OCCCCCOc2ccc(C(=N)N)cc2)cc1`, the concentration at half-maximal activity (AC50) in [14] is 27.8 µM (active); in [12], 3.44 µM (active); in assay [15], 10.2 µM (active); in [6], 2.4 µM (active); in assay [16], 14 µM (active); in assay [17], 1.32 µM (active). The AC50 in assay [7] is 1.06 µM (active); in assay [8], 3.49 µM (active); in assay [9] it was 0.362 µM (active); in assay [10], 9.06 µM (active); in assay [19], 18.4 µM (active). Moreover, the call in assay [18] was inactive.

Take `CC=O`: the call in assay [11] was inactive.

For `CCC(C)c1ccccc1O` (centres undefined), in assay [15], the AC50 is 11.5 µM (active).

`CN(C)c1ccc(C(=C2C=CC(=[N+](C)C)C=C2)c2ccccc2)cc1`: the AC50 is 12.5 µM (active) in assay [11]; 6.79 µM (active) and 6.47 µM (active) in assay [2]; 8.31 µM (active) and 7.55 µM (active) in assay [8]. For the same compound, in [11], the result was inactive.

Values taken from PubChem BioAssay (EPA / NIEHS).
